Measured values published in PubChem BioAssay (NCI).
Compounds without any hit were thinned out: in the full panel of roughly 79,000, 15% have a hit. Values without a mark were called inactive. The source made the active and inactive calls. Cut-off read from the data, not from the text of the source: active = growth inhibition above about 70%; inactive = the rest.

Experiments:
[1] = NCI Yeast Anticancer Drug Screen. Data for the rad50 strain (AID 155);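 note: 0% = growth of vehicle-only cultures of the same strain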; conditions: S. cerevisiae rad50 strain growth inhibition, active compounds read high
Procedure, shortened: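 DNA repair mutant yeast, compound exposure, growth read-out; inhibition is taken relative to vehicle.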

[2] = NCI Yeast Anticancer Drug Screen. Data for the mec2-1 strain (AID 157); conditions: S. cerevisiae mec2-1 strain, active compounds read high
Procedure, shortened: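 Readout is yeast growth inhibition, normalised to vehicle-treated controls, in the mec2-1 strain exposed to compound.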

[3] = NCI Yeast Anticancer Drug Screen. Data for the sgs1 mgt1 strain (AID 161);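 note: 0% = growth of cultures given vehicle only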; conditions: S. cerevisiae sgs1 mgt1 strain, active compounds read high
Procedure, shortened: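 Growth of a repair-deficient yeast mutant was monitored after compound treatment and expressed as inhibition relative to vehicle-treated cultures.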

[4] = NCI Yeast Anticancer Drug Screen. Data for the cln2 rad14 strain (AID 165);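 note: 0% = growth equal to vehicle treated cultures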; conditions: S. cerevisiae cln2 rad14 strain, active compounds read high
Procedure, shortened: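 Relative to vehicle controls, growth inhibition of compound-treated cln2 rad14 yeast was recorded.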

[5] = NCI Yeast Anticancer Drug Screen. Data for the bub3 strain (AID 167); conditions: S. cerevisiae bub3 mutant strain, active compounds read high
Procedure, shortened: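 In this screen, a yeast mutant lacking normal mitotic checkpoint function is challenged with compound. Relative growth versus vehicle gives the inhibition value.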

[6] = NCI Yeast Anticancer Drug Screen. Data for the mlh1 rad18 strain (AID 175); conditions: S. cerevisiae mlh1 rad18 strain growth inhibition, active compounds read high
Procedure, shortened: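 Test agents were incubated with a yeast strain of defined genotype (DNA damage repair defect). Inhibition of growth was derived by comparison with vehicle-exposed cultures.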

[7] = at 5.0 µM (retest, dose inferred, filed as 0.5)
[8] = at 50.0 µM (retest, dose inferred, filed as 5.0)

Compound | growth inhibition [1, 7] | growth inhibition [1, 8] | growth inhibition ([1]; at 50.0 µM) | growth inhibition [2, 7] | growth inhibition [2, 8] | growth inhibition ([2]; at 50.0 µM) | growth inhibition [3, 7] | growth inhibition [3, 8] | growth inhibition ([3]; at 50.0 µM) | growth inhibition [4, 7] | growth inhibition [4, 8] | growth inhibition ([4]; at 50.0 µM) | growth inhibition [5, 7] | growth inhibition [5, 8] | growth inhibition ([5]; at 50.0 µM) | growth inhibition [6, 7] | growth inhibition [6, 8] | growth inhibition ([6]; at 50.0 µM)
C[n+]1c(-c2cccc(OCCCCCCCCCCOc3cccc(-c4c5cc(N)ccc5c5ccc(N)cc5[n+]4C)c3)c2)c2cc(N)ccc2c2ccc(N)cc21 | 99% (active) | 81% (active) | 79.4% (active) | 99% (active) | 84% (active) | 84.4% (active) | 99% (active) | 85% (active) | 87.9% (active) | 99% (active) | 86% (active) | 88% (active) | 99% (active) | 80% (active) | 84.2% (active) | 97% (active) | 68% | 87.7% (active)
CC(C)C1=CC23CCC4C(C)(C(=O)O)CCCC4(C)C2CC1C(C(=O)O)C3C(=O)O (configuration not stated) | 80% (active) | 99% (active) | 98.4% (active) | 89% (active) | 99% (active) | 98.1% (active) | 52% | 98% (active) | 94.9% (active) | 86% (active) | 99% (active) | 98% (active) | 84% (active) | 99% (active) | 97.6% (active) | 88% (active) | 98% (active) | 96% (active)
O=S(=O)(Nc1ccc(NS(=O)(=O)c2ccccc2)c(N2N=N2)c1)c1ccccc1 | 1% | 69% | 86.3% (active) | 2% | 80% (active) | 66.2% | 4% | 76% (active) | 88.9% (active) | 0% | 55% | 79.1% (active) | -2% | 62% | 75.4% (active) | -2% | 79% (active) | 76.6% (active)
CCOc1ccc2nc3cc(Cl)ccc3[n+](C)c2c1 | 20% | 79% (active) | 85.2% (active) | 14% | 87% (active) | 87.3% (active) | 15% | 87% (active) | 82.8% (active) | 10% | 74% (active) | 72.7% (active) | 32% | 88% (active) | 83.9% (active) | 15% | 81% (active) | 86.7% (active)
CC(=O)Nc1ccc(C#N)c2ccccc12 | 43% | 33% | 40.4% | 42% | 33% | 35.8% | 0% | 29% | 23.1% | 41% | 34% | 7.4% | 21% | 44% | 40.8% | 35% | 35% | 19.4%
O=[N+]([O-])c1ccc(/C(=C\c2ccccc2)Cn2ccnc2)cc1 | 88% (active) | 94% (active) | 71.5% (active) | 59% | 85% (active) | 77% (active) | 84% (active) | 92% (active) | 71.3% (active) | 89% (active) | 91% (active) | 64.8% | 78% (active) | 94% (active) | 81.8% (active) | 80% (active) | 92% (active) | 75.5% (active)
CCCCc1c(O)c(N=NC(=O)C[n+]2ccccc2)c2ccccc2c1O | -2% | 10% | 8.55% | -3% | 32% | 11.6% | 2% | 27% | 17.8% | 2% | -3% | 40.1% | -3% | -1% | 13.5% | -2% | 21% | 4.75%
C#CC(O)c1ccc(Cl)cc1Cl (configuration not stated) | 9% | 96% (active) | 99% (active) | -2% | 95% (active) | 99.5% (active) | 0% | 92% (active) | 95.3% (active) | -1% | 94% (active) | 99.2% (active) | 5% | 96% (active) | 99% (active) | 6% | 98% (active) | 99.1% (active)
Clc1ccc(C2=Nc3ccccc3SC(c3ccc(Cl)c(Cl)c3)C2)c(Cl)c1 (configuration not stated) | 16% | 16% | 64.2% | 12% | 12% | 49.3% | 1% | 1% | 63.3% | 10% | 10% | 40.8% | 9% | 9% | 70.4% (active) | 13% | 13% | 63.7%
O=S1Nc2ccccc2S1 (configuration not stated) | 0% | 18% | 58% | -1% | 33% | 85.2% (active) | 2% | 42% | 99.2% (active) | -8% | 37% | 97% (active) | -1% | 77% (active) | 98.7% (active) | -1% | 41% | 96.2% (active)
CCCCCCCCCCCC[N+](C)(CCS(=O)(=O)[O-])Cc1ccccc1 (configuration not stated) | -1% | 51% | 98.2% (active) | 6% | 74% (active) | 99.2% (active) | 1% | 36% | 41.9% | 2% | 66% | 77.5% (active) | -2% | 61% | 72.1% (active) | -2% | 97% (active) | 99.2% (active)
CC(C)=CCC/C(C)=C/COC(=O)Nc1ccccc1 | -7% | -5% | 15.7% | -13% | -7% | 18.7% | -2% | 17% | 62.3% | -40% | -5% | 61% | -2% | -1% | 52.8% | -13% | -11% | 10.9%
CCN(CC)CCCNc1cc(C)nc2c1ccc1c2ccc2c(NCCCN(CC)CC)cc(C)nc21 | -4% | 92% (active) | 61.9% | -2% | 75% (active) | 97.8% (active) | -1% | 78% (active) | 65.8% | -7% | 82% (active) | 73.7% (active) | -4% | 97% (active) | 96.7% (active) | -4% | 81% (active) | 94.2% (active)
Fc1ccc(CSC(=S)Nc2ccc(F)cc2)cc1 | 5% | 29% | 69.5% | 0% | 16% | 47.6% | 2% | 29% | 68.3% | -9% | -4% | 32.5% | -6% | 8% | 27.6% | -3% | 19% | 78.7% (active)
CC1=CC2N(C=C1)C(c1ccccc1)=NON2c1cc(C)ccn1 (configuration not stated) | -20% | -10% | 24.7% | -23% | 14% | 33% | -1% | 23% | 62.5% | -39% | 7% | 25.1% | -44% | -14% | 5.7% | -34% | 38% | 68.9%
CN(C)c1nc(-c2ccccc2)cc(-c2ccc(O)cc2)n1 | 14% | 93% (active) | 36.8% | -10% | 27% | 13.7% | 22% | 92% (active) | 45.9% | 22% | 48% | 45.5% | -2% | 77% (active) | 60.5% | 24% | 88% (active) | 68.2%
C[C@H](CCC(=O)O)[C@H]1CC[C@H]2[C@@H]3CC[C@@H]4C[C@H](O)CC[C@]4(C)[C@H]3C[C@H](O)[C@]12C | -14% | 95% (active) | 99.2% (active) | 1% | 98% (active) | 98.8% (active) | -1% | 97% (active) | 99.3% (active) | -34% | 98% (active) | 99.3% (active) | -16% | 99% (active) | 98.8% (active) | -11% | 98% (active) | 99% (active)
Cc1cc2nc3ccc(N(C)C)cc3nc2cc1N | 42% | 94% (active) | 51.6% | 20% | 89% (active) | 93.8% (active) | 42% | 94% (active) | 45.9% | 29% | 80% (active) | 82.2% (active) | 19% | 90% (active) | 94.9% (active) | 42% | 92% (active) | 92% (active)
CCOC(=O)C(C)(C)Oc1ccc2c(=O)cc(-c3ccccc3)oc2c1 | -8% | 95% (active) | 85.5% (active) | -28% | 96% (active) | 93% (active) | -43% | 95% (active) | 93.4% (active) | 6% | 96% (active) | 92.5% (active) | -17% | 97% (active) | 92.5% (active) | -56% | 94% (active) | 89.9% (active)
